Eight compounds from PubChem BioAssay (NCI) can be followed below.

Among the test systems are SK-MEL-2 melanoma; EKVX NSCLC; SN12C renal; UO-31 renal; TK-10 renal; ACHN renal; CAKI-1 renal; A498 renal; CCRF-CEM leukemia; MOLT-4 leukemia; RPMI-8226 leukemia; OVCAR-8 ovarian; OVCAR-5 ovarian; OVCAR-4 ovarian; SK-OV-3 ovarian; IGROV1 ovarian; OVCAR-3 ovarian; NCI/ADR-RES ovarian; HS 578T breast.
What all share (experiment): NCI-60 one-dose screen, 48 h (100 = growth as untreated, 0 = no growth, -100 = all killed)
Settings in all cases: 10 µM unless noted

This is part of a sample that, as a whole, favours compounds with a hit. Of some 83,000 tested, about 20% had one in any assay.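 Single-concentration screen, 48 h exposure, 96-well plates. Endpoint: percent growth. Below 10 = active.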 Values without a mark were called inactive. Active and inactive are the calls of the source.

As for `O=C1NC(=S)NC(=O)C1CC(=O)n1c(-c2ccccc2)nc2ccccc21`, the growth in the assay with SK-MEL-2 melanoma is 110%; in the assay with EKVX NSCLC it was 82.4%; with SN12C renal, 95.8%; in the assay with UO-31 renal, 73.5%; in the assay on TK-10 renal it was 143%; in the assay with ACHN renal, 86.6%. Also, the growth with CAKI-1 renal is 77.2%; with A498 renal it was 89%; in the assay with CCRF-CEM leukemia it was 110%; in the assay with MOLT-4 leukemia, 99.9%; in the assay with RPMI-8226 leukemia, 108%; with OVCAR-8 ovarian, 95.3%. Moreover, the growth is 99.5% in the assay on OVCAR-5 ovarian; 98.1% in the assay with OVCAR-4 ovarian; 90.4% in the assay with SK-OV-3 ovarian; 84.2% with IGROV1 ovarian; 103% with OVCAR-3 ovarian; 104% in the assay with NCI/ADR-RES ovarian.

In the case of `COc1ccc(-c2cc(NC(=O)Nc3ccc4ncsc4c3)no2)cc1`, the growth in the assay on SK-MEL-2 melanoma is 112%; in the assay on EKVX NSCLC, 95.9%; in the assay with SN12C renal it was 96.3%; in the assay on UO-31 renal, 106%; in the assay on TK-10 renal, 104%; with ACHN renal, 99.6%. In addition, the growth in the assay with CAKI-1 renal was 91%; in the assay with A498 renal, 100%; in the assay on CCRF-CEM leukemia, 106%; in the assay with MOLT-4 leukemia, 96.1%; in the assay on RPMI-8226 leukemia, 92.6%; in the assay with OVCAR-8 ovarian, 102%. Moreover, the growth in the assay on OVCAR-5 ovarian was 98.6%; with OVCAR-4 ovarian, 96.2%; in the assay on SK-OV-3 ovarian it was 118%; in the assay with IGROV1 ovarian, 107%; with OVCAR-3 ovarian, 114%; with HS 578T breast it was 93.3%. For the same compound, in the assay with NCI/ADR-RES ovarian, the growth is 106%.

Regarding `Cc1c(/C=C/[N+](=O)[O-])ccc2c1[nH]c1ccccc12`, the growth is 93.5% in the assay with SK-MEL-2 melanoma; 98.6% with EKVX NSCLC; 99.7% in the assay on SN12C renal; 94.3% in the assay on UO-31 renal; 93.2% in the assay with TK-10 renal; 111% in the assay on ACHN renal. For the same compound, the growth is 102% in the assay on CAKI-1 renal; 83.6% with A498 renal; 87% in the assay on CCRF-CEM leukemia; 94.9% in the assay with MOLT-4 leukemia; -15% (active) with RPMI-8226 leukemia; 94.1% with OVCAR-8 ovarian. Further, the growth with OVCAR-5 ovarian is 106%; with OVCAR-3 ovarian, 123%; in the assay on HS 578T breast, 104%; in the assay with NCI/ADR-RES ovarian, 108%.

Regarding `Nc1nc2ncc(CCNc3ccc(C(=O)O)cc3)nc2c(=O)[nH]1`, the growth is 96.3% with SK-MEL-2 melanoma; 120% with EKVX NSCLC; 106% in the assay with SN12C renal; 86.6% with UO-31 renal; 103% in the assay with TK-10 renal; 110% in the assay with ACHN renal. Besides, the growth in the assay on CAKI-1 renal was 98.3%; with A498 renal, 120%; with CCRF-CEM leukemia, 87.9%; in the assay on MOLT-4 leukemia it was 75.5%; in the assay on RPMI-8226 leukemia it was 99.4%; in the assay with OVCAR-8 ovarian, 108%. The growth with OVCAR-5 ovarian is 103%; with SK-OV-3 ovarian, 115%; in the assay on IGROV1 ovarian it was 113%; in the assay with OVCAR-3 ovarian, 128%; with HS 578T breast it was 117%; in the assay with NCI/ADR-RES ovarian, 115%.

As to `O=C1NC(=S)N[C@H]1CC(=O)n1cnc2ccccc21`, the growth in the assay with SK-MEL-2 melanoma is 104%; with EKVX NSCLC, 90.5%; in the assay with SN12C renal, 95.4%; with UO-31 renal, 75.5%; with TK-10 renal it was 112%; in the assay with ACHN renal, 95.3%. The growth is 88.7% in the assay with CAKI-1 renal; 80.3% in the assay on A498 renal; 112% in the assay with CCRF-CEM leukemia; 108% with MOLT-4 leukemia; 115% in the assay on RPMI-8226 leukemia; 104% with OVCAR-8 ovarian. Moreover, the growth with OVCAR-5 ovarian was 100%; in the assay on OVCAR-4 ovarian it was 107%; with SK-OV-3 ovarian, 111%; with IGROV1 ovarian, 96.5%; in the assay on OVCAR-3 ovarian it was 110%; in the assay with HS 578T breast, 99.1%. The growth in the assay with NCI/ADR-RES ovarian is 96.5%.

Take `CC(=O)O[C@H]1CC[C@]2(C)[C@H]3CC=C4[C@@H]5CC(C)(C)CC[C@]5(C(=O)NCCNCCNCCN)CC[C@@]4(C)[C@]3(C)CC[C@H]2C1(C)C`: the growth was 96.9% in the assay on SK-MEL-2 melanoma; 81.9% in the assay with EKVX NSCLC; 89.5% with SN12C renal; 79.1% in the assay with UO-31 renal; 97.2% in the assay on TK-10 renal; -25.4% (active) in the assay with ACHN renal. The growth is 77.8% in the assay on CAKI-1 renal; 54.6% with A498 renal; -9.21% (active) with CCRF-CEM leukemia; -13% (active) with MOLT-4 leukemia; -23.7% (active) with RPMI-8226 leukemia; -0.659% (active) with OVCAR-8 ovarian. For the same compound, the growth in the assay on OVCAR-4 ovarian is 34.9%; in the assay with SK-OV-3 ovarian, 101%; with IGROV1 ovarian it was 46.9%; with OVCAR-3 ovarian, -30.6% (active); with HS 578T breast it was 92.2%; with NCI/ADR-RES ovarian, 74.6%.

Consider `O=C(/C=C/c1ccccc1)c1ccc(O)c(CN2CCN(c3cc4c(cc3F)c(=O)c(C(=O)O)cn4C3CC3)CC2)c1`, for which the growth in the assay on SK-MEL-2 melanoma is 22.8%; in the assay with EKVX NSCLC it was 43.3%; with SN12C renal it was 8.48% (active); with UO-31 renal it was 12.3%; in the assay on TK-10 renal, 62.7%; in the assay on ACHN renal it was 14.4%. For the same compound, the growth in the assay on CAKI-1 renal is 20.6%; with A498 renal, -18.4% (active); with CCRF-CEM leukemia it was 18.4%; with MOLT-4 leukemia, 35.8%; in the assay on RPMI-8226 leukemia it was -7.8% (active); with OVCAR-8 ovarian, 9.75% (active). The growth is 38.2% in the assay with OVCAR-5 ovarian; 85% in the assay with OVCAR-4 ovarian; 20.3% in the assay on SK-OV-3 ovarian; 18.4% in the assay on OVCAR-3 ovarian; 31% in the assay with HS 578T breast; 49% in the assay with NCI/ADR-RES ovarian.

With `COc1ccc(Nc2nc(SC)nc(-c3cccc([N+](=O)[O-])c3)c2C#N)cc1`, the growth in the assay on SK-MEL-2 melanoma is 94.9%; in the assay on EKVX NSCLC, 70.5%; in the assay with SN12C renal it was 64.5%; in the assay with UO-31 renal, 17.7%; in the assay on TK-10 renal it was 84%; with ACHN renal, 16.9%. Besides, the growth in the assay with CAKI-1 renal was 63%; with A498 renal, 57.8%; in the assay with CCRF-CEM leukemia it was 114%; with MOLT-4 leukemia, 99.8%; with RPMI-8226 leukemia, 98.4%; with OVCAR-8 ovarian, 39.4%. In addition, the growth with OVCAR-5 ovarian is 76.5%; in the assay with OVCAR-4 ovarian it was 2.52% (active); in the assay on SK-OV-3 ovarian it was 46.4%; with IGROV1 ovarian it was 72.3%; with OVCAR-3 ovarian, 74.5%; in the assay with HS 578T breast, 42.1%. Also, the growth with NCI/ADR-RES ovarian is 57.9%.
